Tb PGK inh: T. brucei PGK inhibition; P07378; PGK/GAPDH coupled, Kinase-Glo luminescence, 60 min; Potency, µM (top dose mostly 57.5 µM), for inactives: at the top dose activity change, negative = inhibition, hits mostly inhibitors; 0.043% of 380,000 active; further: nearly all actives have a fitted effect of over 60% in size
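Luminescent ATP detection (Kinase-Glo Plus) follows a 60-minute room-temperature incubation, with wells lacking PGK as controls. Buffer: 100 mM TEA (pH 7.6), 5 mM MgCl2, 0.01% Tween-20. Coupling enzyme GAPDH (100 nM final) supplies unstable 1,3-BPG in-well.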
GLS inh: blocks human kidney-isoform glutaminase activity. O94925. Potency, µM (doses to about 45.5 µM), without a hit: at the top dose activity change, negative = inhibition, usual class: inhibitors. GLS enzymatic activity, qHTS titration. 0.21% of 410,000 active
Target sequence (O94925 whole entry, looked up, canonical isoform): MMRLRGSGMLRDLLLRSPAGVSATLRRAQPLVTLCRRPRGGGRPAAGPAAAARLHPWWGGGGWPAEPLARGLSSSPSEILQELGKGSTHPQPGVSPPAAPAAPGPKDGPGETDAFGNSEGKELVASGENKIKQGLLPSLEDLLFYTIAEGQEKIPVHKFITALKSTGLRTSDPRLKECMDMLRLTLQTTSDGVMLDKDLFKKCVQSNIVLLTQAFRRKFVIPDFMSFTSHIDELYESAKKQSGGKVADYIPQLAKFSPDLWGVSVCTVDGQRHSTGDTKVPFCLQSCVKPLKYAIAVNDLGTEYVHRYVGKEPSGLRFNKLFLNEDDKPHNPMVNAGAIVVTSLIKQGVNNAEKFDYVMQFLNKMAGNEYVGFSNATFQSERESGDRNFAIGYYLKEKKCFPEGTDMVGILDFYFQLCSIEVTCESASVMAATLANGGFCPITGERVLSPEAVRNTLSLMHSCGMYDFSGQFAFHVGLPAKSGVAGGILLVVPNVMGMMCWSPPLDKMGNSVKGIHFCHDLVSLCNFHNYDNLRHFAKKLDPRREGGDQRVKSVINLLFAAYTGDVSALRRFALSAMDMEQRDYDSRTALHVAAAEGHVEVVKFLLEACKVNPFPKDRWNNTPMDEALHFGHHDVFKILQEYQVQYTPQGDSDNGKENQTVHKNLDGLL
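Human kidney-isoform GLS in 45 mM KH2PO4 pH 8.2, 0.02% Tween-20, with compound, started with 1mM L-Glutamine (added stock). Glutamate oxidase/HRP/Amplex red coupled fluorescence read at start and after 30 min at RT.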
Tb PFK inh: blocks T. brucei phosphofructokinase | O15648 | T. brucei PFK, ADP-Glo luminescence | Potency, µM (series often up to 57.5 µM), for the others: at the top dose activity, negative = inhibition, actives largely listed as inhibitors | 0.17% of 330,000 active;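 further: 0% = uninhibited 1x PFK enzyme wells and -100% = no-enzyme wells; nearly all actives have a fitted effect of over 60% in size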
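Luminescent ADP detection (ADP-Glo, two-step: ATP depletion then ADP-to-ATP conversion for luciferase) reported PFK activity after 45 min room-temperature reaction of 1.25 nM enzyme with 0.5 mM F6P and 0.1 mM ATP at pH 8.0.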
Pin1 inh: blocks the human prolyl isomerase Pin1 | Q13526 | 0.009% of 390,000 active | Potency, µM (titrated, usually from 115 µM), for inactives: at the top dose activity, negative = inhibition, actives largely listed as inhibitors | Pin1 FP peptide displacement, HiFluor488, 10 min | AID 504891; active means well fitted inhibition curve with a large enough effect in the polarisation, with a control signal flat, not every such curve was filed as active; inconclusive means small, poorly fitted or top-dose-only effect, or effect the other way, or a change in a side signal; inactive means no such curve, though single readings can be large or run the other way; the % refers to the polarisation
VDR inhibitor: blocks the human vitamin D receptor; VDR-SRC2-3 peptide fluorescence polarization, 2 h; Potency, µM, for inactives: max response, negative = inhibition, hits mostly inhibitors; 0.93% of 400,000 active; AID 504847
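Two reagent solutions held at 4 deg C in the dark were dispensed, compounds pinned at 23 nl, and the mixture incubated 2 h at room temperature. Read-out: fluorescence polarization of VDR–SRC2-3 peptide binding.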
Starred values were filed as active, the others as inactive; i = inactive; ? = inconclusive; / = not tested or not shown; ! = not active in a repeat. Shown are actives, neighbours in structure and some others; about 1.1% of the full set was active somewhere. Unless noted, the call rests on the fitted dose curve; in most records, active means well fitted curve in the direction sought with a large enough effect; inconclusive means small, poorly fitted or top-dose-only effect, or another doubt; inactive means no such curve, though single readings can be large; an effect the other way counts as inactive or inconclusive. Unless noted, on the % scale 0 is the no-effect control and ±100 the full control effect; potency means the concentration at half of the fitted maximal effect.

SMILES | Tb PGK inh | GLS inh | Tb PFK inh | Pin1 inh | VDR inhibitor
Cc1ccc(NC(=O)C2CCN(c3nc4ccccc4[nH]3)CC2)c(C)c1 | -9% | 5% | / | 0% | 4%
COc1ccc(CNc2nc(-c3ccc(N(C)C)cc3)nc3ccccc23)c(OC)c1 | / | / | / | / | 35µM*
COc1ccccc1/C=C/C(=O)c1ccccc1 | -5% | -1% | -5% | 3% | 79µM*
O=C1/C(=C\c2ccc(O)cc2)SC(=S)N1Cc1ccccc1 | -1% | 13% | -1% | ? | 23%
Cc1ccc(C(=O)O/N=C(\N)c2ccccn2)c(C)c1 | 16µM* | 6% | ? | -3% | -10%
O=C(NCc1nc2ccccc2[nH]1)c1ccc(S(=O)(=O)N2CCOCC2)cc1 | 22µM* | 7% | -3% | 1% | 10%
Cc1ccc(CCC(=O)Nc2ccc(CC(=O)O)cc2)o1 | 7% | ? | 18% | -1% | 79µM*
CC(C)C(=O)N(c1ccc2oc(=O)sc2c1)S(=O)(=O)c1cccs1 | -10% | ? | 7% | -4% | 45µM*
C=CCN1C(=O)/C(=c2\sc3nc(=O)c(Cc4ccccc4)nn3c2=O)c2ccccc21 | -8% | ? | -4% | ? | ?
CCCCCCC(=O)N(O)C1CC(=O)N(c2ccc(Br)cc2)C1=O (stereo unspecified) | -1% | 62% | -10% | 7% | ?
CSc1nc(NCCN(C)C)c2sc3nc(-c4ccco4)c4c(c3c2n1)CCC4 | -8% | -19% | / | 1% | 8%
CC(C)OC(=O)OCOP(=O)(CO[C@H](C)Cn1cnc2c(N)ncnc21)OCOC(=O)OC(C)C | / | -4% | / | / | /
O=[N+]([O-])c1ccc(O)c2ncccc12 | 5% | 7% | 2% | 1% | 40µM*!
CN(Cc1ccco1)c1ccnc(-c2cccc(C#N)c2)n1 | / | / | / | / | 35µM*
O=c1oc2c3c4c(cc2s1)CCCN4CCC3 | -13% | -9% | ? | ? | 79µM*
CC(C)(C)C1CCc2c(sc(NC(=O)c3noc4c3CCCC4)c2C#N)C1 (stereo unspecified) | 4% | 7% | / | -14% | ?
CCCCCCCCCCCCCCCC(=O)NC(C)C(=O)O (stereo unspecified) | / | / | / | / | -5%
COc1ccc(N2CCN(Cc3cccn3-c3nnc(N4CCN(C5CCCCC5)CC4)s3)CC2)cc1 | 10% | 8% | / | -13% | -9%
O=c1oc2c(O)c(O)cc3c(=O)oc4c(O)c(O)cc1c4c23 | 0.89µM* | 2.8µM*! | ? | ? | 40µM*!
CCCCC[C@@H](/C=C/C1C(=O)C=C[C@H]1C/C=C\CCCC(=O)OC)OC(C)=O (stereo partly specified) | -8% | 0% | / | 1% | 10µM*
O=C1ON=C(c2ccc([N+](=O)[O-])cc2)/C1=C/c1ccccc1O | 1% | -14% | 3% | -6% | 79µM*
COc1ccc(CCn2c3c(c(=O)[nH]c2=S)CN(Cc2ccccc2)CN3)cc1OC | / | / | / | 9% | 89µM*
CCn1cc(S(=O)(=O)Nc2cc(C(=O)OC)ccc2C)cn1 | -4% | 0% | 0% | -1% | 10%
O=c1c(-c2ccccc2)coc2cc(O)cc(O)c12 | / | / | / | / | 28µM*
COc1ccc(S(=O)(=O)n2nc(-c3ccco3)nc2NCc2ccc(C(C)C)cc2)cc1 | 8% | -8% | / | 7% | 8%
SMILES | Tb PGK inh | GLS inh | Tb PFK inh | Pin1 inh | VDR inhibitor
CC(C)COc1ccc(C(=O)Nc2nnc(S(=O)(=O)N(C)Cc3ccco3)s2)cc1 | 0% | -2% | / | -1% | 14%
COc1ccc(NC(=S)Nc2ccc3nsnc3c2)cc1 | -10% | 26% | -2% | ? | 89µM*
CCOc1ccc(CNC(=O)C2CCN(S(=O)(=O)N3CCCCC3)CC2)cc1 | -4% | 0% | / | -10% | 12%
O=C(c1ccc2n[nH]nc2c1)N1CCN(c2ccc(C(F)(F)F)cn2)CC1 | i | -1% | -2% | 1% | 9%
O=C(c1ncn(Cc2ccccc2)c1C(=O)N1CCc2ccccc2C1)N1CCc2ccccc2C1 | 4% | 8% | 3% | -1% | 13%
Clc1cc(Cl)c(OCC#CI)cc1Cl | / | -26% | / | / | 2.8µM*
COc1cccc(-c2ccc3ncnc(NCCN4CCOCC4)c3c2)c1 | / | / | / | / | 4%
COc1cc(N=c2ssnc2Cl)c(OC)cc1Cl | -10% | 16µM*! | ? | -12% | 16µM*
Cc1cccc(C(=O)NCC(=O)OCc2cc(=O)n3nc(CC(C)C)sc3n2)c1 | -2% | -15% | / | -4% | 6%
CCOC(=O)OCC/C(SC(=O)OCC)=C(\C)N(C=O)Cc1cnc(C)nc1N | / | 2% | / | / | /
CCC(CC)c1nnc(NC(=O)C2CC(=O)N(CCc3ccc(OC)c(OC)c3)C2)s1 (stereo unspecified) | i | 0% | 16% | -6% | 0%
CCN1CCN(C(=O)N[C@H](C(=O)N[C@@H]2C(=O)N3[C@@H](C(=O)O)C(C)(C)S[C@@H]23)c2ccccc2)C(=O)C1=O | / | 25µM* | / | / | /
O=C(COC(=O)c1cc(-c2ccc(Cl)s2)nc2ccccc12)NCc1ccco1 | -7% | -4% | 9% | ? | 79µM*
CC(=O)c1cccc(N(C(=O)Cn2nnc3ccccc32)C(C(=O)NC2CCCCC2)c2cn(C)nc2C)c1 (stereo unspecified) | i | 7.9µM* | -4% | -15% | -8%
COc1ccccc1C(=O)Nc1nc2ccccc2[nH]1 | 7.9µM* | 8% | ? | 1% | ?
COc1ccc(C(=O)c2ccccc2)cc1 | 5% | 9% | 1% | 1% | 11%
CC(C)Oc1ccc(CNC(=O)CN2C(=O)CCn3nc(-c4cn(C)c5ccccc45)cc32)cc1 | 4% | -18% | / | ? | 19%
COC(=O)N/N=C/c1ccc(OS(=O)(=O)c2ccc(C)cc2)c(OC)c1 | -12% | -18% | 5% | 0% | -15%
Cc1ccccc1NS(=O)(=O)c1cccc(C(=O)Nc2cccc(C(=O)O)c2)c1 | 0% | 1% | 0% | -10% | -17%
CC(C)c1ccc(CC(=O)N2CCC2(C)C(=O)NS(=O)(=O)c2cccc(OC(F)F)c2)cc1 (stereo unspecified) | / | 5% | / | / | /
COc1ccc(-c2cnc3c(c2)CCC3(C#N)C#N)cc1 | -10% | 2% | -1% | 13% | 79µM*
O=c1nc(/C=C/c2ccc(O)c(O)c2)oc2ccccc12 | -6% | 5.6µM* | ? | 1% | -24%
CSc1nc(SCC(=O)O)c2sc3nc(-c4ccccc4)c4c(c3c2n1)CCC4 | ? | 14µM* | 2% | / | -12%
CCCCOc1ccc(C(=O)CCN2CCOCC2)cc1 | -3% | 7% | -4% | 1% | 32µM*
CCN(CC)CCC(=O)N1c2ccccc2Sc2ccc(Cl)cc21 | -3% | -5% | -12% | -1% | 50µM*!
Cn1c(CNC(=O)c2ccc(F)cc2)nc2ccccc21 | 4% | 13% | 8% | 2% | 79µM*

Screening data (PubChem BioAssay)
